Experimental data taken from PubChem BioAssay.
Activity calls are given as the source filed them.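 How the source made its calls, unless noted: active means compounds whose cell count with miR-34 switched on is under 0.7 times the count with it off; inactive means the rest.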

Columns and labels:
[1] = viability loss with induced miR-34 in A549 – imaging, A549 dox-inducible miR-34, nuclei and caspase counts, primary screen (AID 1347080); conditions: A549 miR-34 inducible, Hoechst nuclei count, 48 h
[2] = MELAS cybrid and Rieske KO viability enhancers – cell-based, MELAS cybrids, Rieske KO mouse fibroblasts, CellTiter-Glo, primary screen (AID 1508586;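 active means mean z-score across replicates of 1.96 or higher in either the MELAS or the Rieske mutant cell line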;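 further: z relative to plate mean and SD of compound and empty wells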); conditions: low glucose
[3] = stronger effect = lower value, cell number ratio, induced over uninduced
[4] = measured here: relative caspase fold change +Dox/-Dox
[5] = measured here: total cells with miR-34 induction, stronger effect = lower value
[6] = measured here: total cells without miR-34 induction
[7] = MELAS cybrid survival, CellTiter-Glo 48 h, stronger effect = higher value
[8] = Rieske KO mouse fibroblast survival, CellTiter-Glo 72 h
Further: test concentration not given here.

SMILES	fold change [1, 3]	fold change [1, 4]	cell count [1, 5]	cell count [1, 6]	z-score [2, 7]	z-score [2, 8]
C[C@@]12CC[C@H]3c4ccc(O)cc4CC(CCCCCCCCCS(=O)CCCC(F)(F)C(F)(F)F)[C@H]3[C@@H]1CCC2O (some centres not stated)	0.975 (inactive)	0.957	4560	4680	-0.569 (inactive)	0.522
CC1(C)SC2C(NC(=O)C(C(=O)O)c3ccsc3)C(=O)N2C1C(=O)O (configuration not stated)	0.763 (inactive)	0.814	7330	9600	-0.203 (inactive)	-0.146
CCC(C)Nc1cc(C(=O)NC2CC3CCC(C2)N3c2ccc(C(=O)C3CC3)cn2)c(C)cc1C(N)=O (configuration not stated)	0.94 (inactive)	0.437	2340	2490	2.2 (active)	-1.06
CCCCCCCCCCCCCCCC(=O)OC1C(SC)OC(C(NC(=O)C2CC(CCC)CN2C)C(C)Cl)C(O)C1O (configuration not stated)	0.883 (inactive)	0.558	9240	10500	-0.438 (inactive)	-0.237
CCCC1CC(C(=O)NC(C(C)O)[C@@H]2OC(SC)C(O)C(O)C2O)N(C)C1 (some centres not stated)	0.883 (inactive)	0.66	9270	10500	-0.388 (inactive)	-0.162
Cn1ncnc1C1c2n[nH]c(=O)c3cc(F)cc(c23)NC1c1ccc(F)cc1 (configuration not stated)	0.895 (inactive)	1.04	2740	3060	-0.229 (inactive)	-0.124
CC1(C)S[C@H]2C(NC(=O)C(N)c3ccc(O)cc3)C(=O)N2C1C(=O)O (some centres not stated)	1.01 (inactive)	0.573	8190	8150	-0.00212 (inactive)	-0.0136
Cc1cn(C2OC(CO)C(O)C2F)c(=O)[nH]c1=O (configuration not stated)	0.93 (inactive)	0.942	9750	10500	-0.347 (inactive)	0.612
CC(=Cc1ccccc1)C=C1SC(=S)N(CC(=O)O)C1=O	0.909 (inactive)	0.759	8290	9130	-0.0963 (inactive)	0.707
CC(C)(Oc1ccc(Cl)cc1)C(=O)OCCOC(=O)c1cccnc1	0.919 (inactive)	0.391	8570	9330	-0.212 (inactive)	-0.266
CC1OC(Oc2c(-c3cc(O)c(O)c(O)c3)oc3cc(O)cc(O)c3c2=O)C(O)C(O)C1O (configuration not stated)	0.976 (inactive)	1.01	8230	8430	-0.43 (inactive)	-0.277
Cc1cc(Cn2cnc3c2CC(C(=O)O)N(C(=O)C(c2ccccc2)c2ccccc2)C3)ccc1N(C)C (configuration not stated)	0.92 (inactive)	0.34	8010	8710	0.9 (inactive)	-1.41
CCC(C)C(=O)OC1CC(C)C=C2C=CC(C)C(CCC3CC(O)CC(=O)O3)[C@H]21 (some centres not stated)	1.2 (inactive)	0.613	3590	2990	-0.367 (inactive)	-1.71
CC1O[C@@H](OC2C(O)C[C@H](OC3C(O)C[C@H](OC4CC[C@@]5(C)[C@H](CC[C@@H]6[C@H]5CC(O)[C@]5(C)C(C7=CC(=O)OC7)CC[C@]65O)C4)OC3C)OC2C)CC(O)C1O (some centres not stated)	0.837 (inactive)	0.829	400	478	0.348 (inactive)	-0.197
CC#CCn1c(N2CCCC(N)C2)nc2c1c(=O)n(Cc1nc(C)c3ccccc3n1)c(=O)n2C (configuration not stated)	0.91 (inactive)	0.676	9950	10900	-0.379 (inactive)	0.539
CCCC(Nc1nc(-c2ccc(NC(=O)NCC)c(OC)c2)ncc1C)c1cccnc1 (configuration not stated)	1.06 (inactive)	0.656	1450	1370	2.93 (active)	-1.09

SMILES	fold change [1, 3]	fold change [1, 4]	cell count [1, 5]	cell count [1, 6]	z-score [2, 7]	z-score [2, 8]
Cc1ccc(NCCCc2ccccc2)c(N)c1	0.882 (inactive)	0.496	7500	8510	-0.425 (inactive)	0.263
COc1ccc(-c2ccc3c(N4CCOCC4C)nc(N4CCOCC4C)nc3n2)cc1CO (configuration not stated)	0.853 (inactive)	1.28	2360	2770	5.74 (active)	-3.07
CNC(=O)C(c1ccccc1)N1CCc2cc(OC)c(OC)cc2C1CCc1ccc(C(F)(F)F)cc1 (configuration not stated)	1.06 (inactive)	0.482	6530	6180	-0.149 (inactive)	0.101
CCNc1nc(Nc2cc(F)c(C(=O)N3CCOCC3)cc2OC)ncc1C(F)(F)F	0.9 (inactive)	0.418	8080	8970	-0.325 (inactive)	-0.142
Cc1cc(C)c(C=C2C(=O)Nc3ccccc32)[nH]1	0.941 (inactive)	0.528	5670	6030	0.363 (inactive)	-0.0507
O=C(O)C1=CC(O)C(O)C(O)C1 (configuration not stated)	0.975 (inactive)	0.723	9710	9960	-0.355 (inactive)	0.667
CNC1CN(c2ccc3c(=O)c(C(=O)O)cn(-c4nccs4)c3n2)CC1OC (configuration not stated)	1.31 (inactive)	0.345	1410	1080	2.91 (active)	-1.95
N#Cc1ccc2[nH]c(O)c(-c3ccc(CN4CCOCC4)cn3)c2c1	0.757 (inactive)	0.717	2200	2900	1.12 (inactive)	-0.87
CC(CNC(=O)c1cccnc1)NC(=O)c1cccnc1 (configuration not stated)	0.92 (inactive)	1.03	9140	9930	-0.163 (inactive)	-0.298
OCC1OC(c2ccc(Cl)c(Cc3ccc(OC4CCOC4)cc3)c2)C(O)C(O)C1O (configuration not stated)	0.997 (inactive)	0.234	8710	8730	-0.39 (inactive)	-0.293
C=C(C)C1CC[C@]2(C(=O)O)CC[C@]3(C)[C@H](CC[C@@H]4[C@@]5(C)CCC(O)C(C)(C)[C@@H]5CC[C@]43C)[C@@H]12 (some centres not stated)	0.87 (inactive)	0.918	6780	7790	-0.0804 (inactive)	-0.141
O=C(Nc1ccccc1Br)NC1CCN(c2ccc(C(F)(F)F)cn2)C1 (configuration not stated)	0.944 (inactive)	0.559	9350	9910	-0.215 (inactive)	0.944
CC(C)n1c(C=CC(O)CC(O)CC(=O)O)c(-c2ccc(F)cc2)c2ccccc21 (configuration not stated)	1.12 (inactive)	0.928	1580	1410	0.699 (inactive)	-1.97
OC(CC1c2ccccc2-c2cncn21)C1CCCCC1 (configuration not stated)	0.992 (inactive)	0.351	8340	8410	-0.436 (inactive)	-0.0844
CNCc1ccc(C)c(NC(=O)c2ccc(Nc3nc(-c4ccccc4)c4ccccc4n3)cc2)c1	0.989 (inactive)	0.59	6570	6650	-0.615 (inactive)	-0.107
CN(C)CCC=C1c2ccccc2Sc2ccc(Cl)cc21	1.02 (inactive)	0.667	7540	7420	-0.469 (inactive)	-0.0938
